Reference: the supplement of paper PMC6555819

What was measured:
Experiment in all cases: PBM binding z-score (relative to random genomic background probes); higher = stronger binding; sequences stand for … in GC…GCGATTGACAGCGTAGAATGAAGG
[1] = system: PPARg:RXRa DBDmut IVT, anti-RXR (DBD mutation: RXRa K156A/R161A, NR concentration 270 nM, RXRa partner concentration 90 nM)
Method in brief: (§1)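 Probes were double-stranded and carried 34-nt variable regions with direct-repeat seeds, single-nucleotide variants, half-site ablations and random human genomic background sequences, printed on custom Agilent 4×180K protein-binding microarrays. Arrays were incubated 1 h with ligand-free nuclear receptor dimers in PBS pH 7.4, 2% milk, 0.02% Triton X-100, 1 mM DTT, 0.2 mg/mL BSA and 0.4 mg/ml salmon testes DNA. Antibodies against each partner (one per run) detected binding, and scanned fluorescence was regression-normalized. Binding z-scores use the random background probes as reference.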

[2] = system: PPARg:RXRa IVT, anti-PPARg (NR concentration 270 nM, RXRa partner concentration 90 nM)
Method in brief: as §1

[3] = system: PPARg DBDmut:RXRa IVT, anti-PPARg (DBD mutation: PPARg1 K132A/R137A, NR concentration 270 nM, RXRa partner concentration 90 nM)
Method in brief: as §1

[4] = system: PPARg DBDmut IVT, anti-PPARg (DBD mutation: PPARg1 K132A/R137A, NR concentration 270 nM)
Method in brief: as §1

[5] = system: PPARg homodimer (NR concentration 180 nM)
Method in brief: as §1

[6] = system: PXR:RXRa (NR concentration 270 nM, RXRa partner concentration 90 nM)
Method in brief: as §1

[7] = system: PXR homodimer (NR concentration 270 nM)
Method in brief: as §1

[8] = system: RARa homodimer (NR concentration 270 nM)
Method in brief: as §1

[9] = system: RARb:RXRa (NR concentration 270 nM, RXRa partner concentration 90 nM)
Method in brief: as §1

[10] = system: RARb homodimer (NR concentration 270 nM)
Method in brief: as §1

[11] = system: RARg homodimer (NR concentration 270 nM)
Method in brief: as §1

[12] = system: RXRa DBDmut IVT, anti-RXR (DBD mutation: RXRa K156A/R161A, NR concentration 90 nM)
Method in brief: as §1

[13] = system: RXRa homodimer (NR concentration 180 nM)
Method in brief: as §1

[14] = system: THRa:RXRa (NR concentration 90 nM, RXRa partner concentration 90 nM)
Method in brief: as §1

[15] = system: THRa homodimer (NR concentration 90 nM)
Method in brief: as §1

[16] = system: VDR:RXRa (NR concentration 270 nM, RXRa partner concentration 90 nM)
Method in brief: as §1

[17] = system: VDR homodimer (NR concentration 270 nM)
Method in brief: as §1

[18] = system: RARg:RXRa (NR concentration 270 nM, RXRa partner concentration 90 nM)
Method in brief: as §1

[19] = system: RARa:RXR (NR concentration 270 nM, RXRa partner concentration 90 nM)
Method in brief: as §1

| Sequence | PBM binding z-score [1] | PBM binding z-score [2] | PBM binding z-score [3] | PBM binding z-score [4] | PBM binding z-score [5] | PBM binding z-score [6] | PBM binding z-score [7] | PBM binding z-score [8] | PBM binding z-score [9] | PBM binding z-score [10] | PBM binding z-score [11] | PBM binding z-score [12] | PBM binding z-score [13] | PBM binding z-score [14] | PBM binding z-score [15] | PBM binding z-score [16] | PBM binding z-score [17] | PBM binding z-score [18] | PBM binding z-score [19] |
| --- | --- | --- | --- | --- | --- | --- | --- | --- | --- | --- | --- | --- | --- | --- | --- | --- | --- | --- | --- |
| TAGCCTAGGTCATTCAGGGGTCAGTATAGAAAGC | 2.45 | 3.97 | 1.25 | 0.527 | 9.82 | 5.72 | 1.35 | 2.26 | 4.81 | 5.2 | 6.28 | 2.75 | 5.8 | 4.22 | 2.13 | 6.03 | 4.47 |  |  |
| CCGACTGGGGCAAAGGTCACCATACTCAGTACGA | 5.43 | 6.94 | 0.0184 | -0.117 | 4.04 | 5.34 | 0.429 | 1.73 | 4.73 | 4.81 | 6.32 | 0.548 |  | 3.62 | 1.04 |  | 1.55 | 7 |  |
| CGTCTAAGTTCAAGGTAACGTAACAGAAAGCAGC | 0.796 | 1.09 | 0.251 | 0.258 | 1.64 |  | 2.9 | 0.625 | 3.79 | 2.51 | 4.06 | 4.62 | 2.82 | 3.09 | 2.02 | 3.43 | 3.41 | 3.53 | 2.09 |
| CTCCAAAGGTCGGTTGAGGTGAGTATACGGATAA | 0.32 | 1.01 | 0.267 | -0.816 | 1.53 |  | 0.251 | -0.204 | 3.18 | 2.61 | 2.9 | 0.951 | 2.46 | 5 | 1.56 | 2.42 | 0.508 | 2.87 | 2.58 |
| CATCCAAGGTCAAAGGTCAGTGAAGAGATGACGG | 4.07 | 6.54 | 2.71 | 3.63 | 5.52 | 7.36 | 2.53 | 3.93 |  | 5.65 | 7.95 | 4.08 | 10.2 | 4.93 | 2.74 |  | 4.15 | 8.8 |  |
| CCTTACGGGTCAAGGTTATCGCACGGGTGGTACG | 2.42 | 3.71 | 0.643 | -0.085 | 2.19 |  | 0.106 | 0.512 | 4.2 | 3.58 | 5.11 | 1.31 | 5.6 | 3.15 | 1.02 | 3.69 | 1.69 | 5.02 | 4.53 |
| ATCAAAAGGTCGAAGGTGAGTATACCCACCCGAA | 0.661 | 2.86 | 1.48 | 0.784 | 2.7 |  | -0.118 | 0.445 | 4.05 | 2.75 | 4.34 | 1.27 | 5.55 | 2.26 | -0.268 |  | 0.86 | 4.51 | 4.72 |
| ACTATCAGGCCAAGGGTCACTCAAGATTAGTCCG | 1.26 | 3.82 | 0.909 | 0.584 | 3.28 |  | 0.337 | 1.45 | 3.72 | 3.89 | 3.73 | 1.23 | 4.05 | 3.35 | 0.937 |  | 1.45 | 4.3 | 4.42 |
| GATACAGGGTCAGCTTGAGGCCAGAGTATGGAAA | 1.23 | 2 | -0.407 | -0.636 | 1.71 |  | -0.346 | -0.0727 | 3.72 | 2.94 | 4.77 | 1.81 | 4.55 | 3.73 | 0.959 |  | 0.666 | 5.72 | 3.44 |
| CGTCTAAGGTCAAAGGTCAGTGAAGAGATGACGG | 4.71 | 5.84 | 0.729 | 0.828 | 5.87 |  | 2.61 | 4 | 6.07 | 5.44 | 8.65 | 4.46 | 10.7 | 5.01 | 4.1 |  | 3.65 | 8.98 | 8.98 |
| TCTTGTAGGTCAAAGGTTAAGAAAGCCGAAGCCT | 7.87 | 8.59 | 1.61 | 1.68 | 3.23 | 5.44 | 0.389 | 0.512 | 5.12 | 3.84 | 5.61 | 1.98 |  | 3.76 | 0.452 |  | 0.881 | 7.23 |  |
| CCTAGTTGGTCAAGGTAACACACGCTATAGGTAC | 1.65 | 1.92 | 0.633 | 0.573 | 1.25 |  | 0.51 | 1.13 | 1.26 | 1.22 | 1.36 | 0.599 | 0.724 | 1.85 | 1.57 |  | 0.864 | 0.88 | 0.946 |
| CTCGAAAGGTCGTGCTCAGGTGAGTATGCCAAAC | 1.24 | 1.96 | 0.261 | 0.173 | 1.39 |  | 0.126 | 0.00788 | 3.83 | 2.94 | 3.88 | 2.18 | 4.88 | 4.11 | 0.926 | 3.25 | 0.764 | 5.26 | 4.18 |
| GATACAGGGTCAGCTAGAGGTCAGAGTATGGAAA | 1.65 | 3.52 | 0.365 | -0.0888 | 6.51 | 5.99 | 1.34 | 1.59 | 5.32 | 5.26 | 7.07 | 1.95 | 7.42 | 4.49 | 1.85 |  | 3.45 |  |  |
| AATACAGGGTCACTAGGCCAGAGTGGGTACGAAT | 3.88 | 5.89 | 2.29 | 2.32 | 2.94 |  | 0.0148 | 0.459 | 4.03 | 3.17 | 4.79 | 2.59 | 5.4 | 3.29 | 1.4 | 3.97 | 3.06 | 5.09 | 4.01 |
